The record followed here is PubChem BioAssay AID624298 (National Center for Advancing Translational Sciences (NCATS), 2012).

Inconclusive results are not listed. Where a call stands in place of a potency, no number is given. Activity calls are given as the source filed them. Calls come from the whole dose curve; as a rule, active = well fitted activation curve with a large enough effect; inconclusive = small, poorly fitted or top-dose-only effect; inactive = no such curve, though single readings can be large or run the other way.
Potency is the fitted concentration of half-maximal effect.

The nature of this experiment: Activators of T cell receptors: Hit Validation. The note with it: primary human leukocytes, cytokine release by HTRF, 48 h, TCR-stimulated with anti-CD3 beads; series mostly up to 46.1 µM. A digest of the protocol: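 Primary human leukocytes incubated 48 hr with anti-CD3 beads plus compound, without co-stimulation. Secreted IL-2 quantified by HTRF (europium cryptate donor, d2 acceptor, 665 nm emission).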
Background: TR-FRET usually uses a lanthanide donor and a delayed reading to cut background.
In the case of `COc1ccc(Cl)cc1NC(=O)CN(C)C(=O)c1cn2ccccc2n1`, the Potency result was “inactive”. Then `CCn1nnnc1NC(=O)c1ccc2ccccc2c1`, with “inactive”. For `CC1CCCC(C)N1C(=O)COC(=O)C12CC3CC(CC(Cl)(C3)C1)C2` (configuration not stated) the value was “inactive”; for `O=C(OCc1cc(=O)n2cc(Br)ccc2n1)C1COc2ccccc2O1` (configuration not stated), “inactive”.

On to `Cc1ccc(C(=O)NCCc2nnc3ccc(SCC(=O)N4CCCCC4)nn23)cc1`, for which the Potency entry was “inactive”. For `O=C1c2ccccc2C(=O)N1CCCC(=O)N1CCCc2ccccc21` the value was “inactive”. Then `Cc1ccc(S(=O)(=O)N(C)/N=C/C=C/c2ccccc2)cc1`, with “inactive”.

For the compound `Cc1ccc(NC(=O)C2CC(=O)N(Cc3ccco3)C2)cc1` (configuration not stated), the Potency entry was “inactive”. Then `COc1ccccc1N1CCN(C(=O)C2CCN(S(=O)(=O)c3ccccc3F)CC2)CC1`, with “inactive”. For `CN(C)c1ccc(C=c2c3ccccc3n3c2c2ccccc2[n+]3C)cc1` the value was 0.56 µM (active).

Consider `CC(C)N1C(=O)C(=O)N(CC(=O)N2CCc3ccccc32)C1=O`, for which the Potency result was “inactive”.

In the case of `S=c1[nH]nc(-c2cccnc2)n1C1CCCCC1`, the Potency entry is “inactive”. Then `Cc1ncc[nH]1`, with “inactive”; and `Cc1[nH]c2ccccc2c1C(=O)CSc1nnc(C2CC2)o1`, with “inactive”. Then `O=C(CCOc1ccccc1)Nc1ccc(S(=O)(=O)Nc2ncccn2)cc1`, with “inactive”. For `CCCc1nc2ccccc2c(=O)n1CCc1ccccc1` the value was “inactive”; for `CSCCC(NC(=O)c1ccco1)C(=O)NCC1CCCO1` (configuration not stated), “inactive”. Take `COc1ccc(C(=O)COC(=O)c2sc(C)nc2C)cc1OC`: the Potency result is “inactive”. For `CCOC(=O)c1c(NC(=O)c2ccc(N3C(=O)C4C5C=CC(C5)C4C3=O)cc2)sc2c1CCCC2` (configuration not stated) the value was “inactive”. Then `COc1ccc(OC)c(NC(=O)COC(=O)c2ccc(OC)c(S(=O)(=O)N3CCOCC3)c2)c1`, with “inactive”; and `CC(C)(C)CC(=O)N1CCN(c2ccc(S(=O)(=O)N3CCOCC3)cc2[N+](=O)[O-])CC1`, with “inactive”; and `CC(=O)c1cccc(NC(=O)C(C)OC(=O)c2cccc(S(=O)(=O)N3CCN(C)CC3)c2)c1` (configuration not stated), with “inactive”. As for `S=c1[nH]c2ccccc2n2c(=S)[nH]nc12`, the Potency is 11.2 µM (active).

In the case of `Cc1ccc(C(CC(=O)O)Nc2nc(N3CCOCC3)nc(N3CCOCC3)n2)cc1` (configuration not stated), the Potency result is “inactive”. Then `COc1ccc(CN2CCN(C(=O)c3cc(C4CC4)nn3-c3ccccc3)CC2)cc1F`, with “inactive”; and `COc1ccc(-n2c(=O)c(CCC(=O)NCCc3ccccc3F)nc3ccccc32)cc1`, with “inactive”. Then `CCCCN1CCC(COC(=O)c2cc(Cl)c(N)c3c2OCCO3)CC1`, with “inactive”.
